# Experimental data from article PMC8384837, “Expanding the binding specificity for RNA recognition by a PUF domain”.
# Assays:
# Assay in all cases: yeast three-hybrid, YBZ-1, SC-Leu-His + 0.5 mM 3-AT, 4 days
# Conditions in all cases: tags: N-Gal4 AD-HA kept; label: inside an RPR1-promoter hybrid RNA with tandem MS2 sites; ssRNA
# [1] = biological target: PUM1 PUF domain R3-YRD (Homo sapiens, UniProt Q14671 828-1176, C935Y;Q939D)
# In short: (§1)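 The interaction score is the log change in how often each variant appears, from input to selection. Frequencies came from PCR-amplified, Illumina-sequenced repeat regions of Pumilio-1 PUF domain libraries grown in strain YBZ-1 (LexA–MS2 coat fusion, HIS3 reporter) alongside matching RNA elements. Input plates were SC-Leu and selection plates were SC-Leu-His + 0.5 mM 3-AT, each for four days, and the log2 calculation used a pseudocount of 1 where a variant was absent.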
# [2] = biological target: PUM1 PUF domain R3-GRR (Homo sapiens, UniProt Q14671 828-1176, C935G;Q939R)
# In short: as §1
# [3] = biological target: PUM1 PUF domain R8-TFR (Homo sapiens, UniProt Q14671 828-1176, N1122T;Y1123F;Q1126R)
# In short: as §1
# [4] = biological target: PUM1 PUF domain R1-QFR (Homo sapiens, UniProt Q14671 828-1176, S863Q;R864F;Q867R)
# In short: as §1
# [5] = biological target: PUM1 PUF domain R1-KRK (Homo sapiens, UniProt Q14671 828-1176, S863K;Q867K)
# In short: as §1
# [6] = biological target: PUM1 PUF domain R5-QPI (Homo sapiens, UniProt Q14671 828-1176, C1007Q;R1008P;Q1011I)
# In short: as §1
# [7] = biological target: PUM1 PUF domain R4-RGG (Homo sapiens, UniProt Q14671 828-1176, N971R;H972G;Q975G)
# In short: as §1
# [8] = biological target: PUM1 PUF domain R4-EWH (Homo sapiens, UniProt Q14671 828-1176, N971E;H972W;Q975H)
# In short: as §1
# [9] = biological target: PUM1 PUF domain R7-RSQ (Homo sapiens, UniProt Q14671 828-1176, S1079R;N1080S;E1083Q)
# In short: as §1
# Sequence of PUM1 PUF domain R8-TFR (Q14671 828-1176 N1122T/Y1123F/Q1126R): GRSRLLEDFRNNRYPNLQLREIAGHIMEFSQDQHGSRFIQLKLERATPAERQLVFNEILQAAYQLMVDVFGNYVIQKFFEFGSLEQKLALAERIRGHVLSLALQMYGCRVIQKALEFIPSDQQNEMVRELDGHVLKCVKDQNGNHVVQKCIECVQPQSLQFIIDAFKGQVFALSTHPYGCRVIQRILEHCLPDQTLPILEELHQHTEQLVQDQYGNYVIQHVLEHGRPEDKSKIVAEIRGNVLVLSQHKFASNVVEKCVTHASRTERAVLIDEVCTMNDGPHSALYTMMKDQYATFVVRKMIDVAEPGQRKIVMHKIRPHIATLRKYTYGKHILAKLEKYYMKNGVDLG
# Sequence of PUM1 PUF domain R3-GRR (Q14671 828-1176 C935G/Q939R): as the sequence (Q14671 828-1176 N1122T/Y1123F/Q1126R) above, with C108G, Q112R, T295N, F296Y, R299Q counted along it
# Sequence of PUM1 PUF domain R4-RGG (Q14671 828-1176 N971R/H972G/Q975G): as the sequence (Q14671 828-1176 N1122T/Y1123F/Q1126R) above, with N144R, H145G, Q148G, T295N, F296Y, R299Q counted along it
# Sequence of PUM1 PUF domain R7-RSQ (Q14671 828-1176 S1079R/N1080S/E1083Q): as the sequence (Q14671 828-1176 N1122T/Y1123F/Q1126R) above, with S252R, N253S, E256Q, T295N, F296Y, R299Q counted along it
# Sequence of PUM1 PUF domain R4-EWH (Q14671 828-1176 N971E/H972W/Q975H): as the sequence (Q14671 828-1176 N1122T/Y1123F/Q1126R) above, with N144E, H145W, Q148H, T295N, F296Y, R299Q counted along it
# Sequence of PUM1 PUF domain R1-KRK (Q14671 828-1176 S863K/Q867K): as the sequence (Q14671 828-1176 N1122T/Y1123F/Q1126R) above, with S36K, Q40K, T295N, F296Y, R299Q counted along it
# Sequence of PUM1 PUF domain R1-QFR (Q14671 828-1176 S863Q/R864F/Q867R): as the sequence (Q14671 828-1176 N1122T/Y1123F/Q1126R) above, with S36Q, R37F, Q40R, T295N, F296Y, R299Q counted along it
# Sequence of PUM1 PUF domain R3-YRD (Q14671 828-1176 C935Y/Q939D): as the sequence (Q14671 828-1176 N1122T/Y1123F/Q1126R) above, with C108Y, Q112D, T295N, F296Y, R299Q counted along it
# Sequence of PUM1 PUF domain R5-QPI (Q14671 828-1176 C1007Q/R1008P/Q1011I): as the sequence (Q14671 828-1176 N1122T/Y1123F/Q1126R) above, with C180Q, R181P, Q184I, T295N, F296Y, R299Q counted along it
sequence,measurement,setting,value
GGCUAGAACUAGUGGAUCCCCCGGCGCCCGGCGGCUCGAGCCCGGGUAAGUGUAAGUAGUCUGCAUGCCGCCGGGCGCCAUGCCUGCAGGUCGACUCUAGAAAACAUG,binding signal,[1],3.85 log2 enrichment (interaction score)
same,binding signal,[2],0.8 log2 enrichment (interaction score)
GGCUAGAACUAGUGGAUCCCCCGGCGCCCGGCGGCUCGAGCCCGGGUAAGGGUAAAUAGUCUGCAUGCCGCCGGGCGCCAUGCCUGCAGGUCGACUCUAGAAAACAUG,binding signal,[3],2.97 log2 enrichment (interaction score)
GGCUAGAACUAGUGGAUCCCCCGGCGCCCGGCGGCUCGAGCCCGGGUAAGCGUAAAUAGUCUGCAUGCCGCCGGGCGCCAUGCCUGCAGGUCGACUCUAGAAAACAUG,binding signal,[3],4.89 log2 enrichment (interaction score)
GGCUAGAACUAGUGGAUCCCCCGGCGCCCGGCGGCUCGAGCCCGGGUAAGUGUAAAUCGUCUGCAUGCCGCCGGGCGCCAUGCCUGCAGGUCGACUCUAGAAAACAUG,binding signal,[4],7.18 log2 enrichment (interaction score)
same,binding signal,[5],4.04 log2 enrichment (interaction score)
GGCUAGAACUAGUGGAUCCCCCGGCGCCCGGCGGCUCGAGCCCGGGUAAGUGUUAAUAGUCUGCAUGCCGCCGGGCGCCAUGCCUGCAGGUCGACUCUAGAAAACAUG,binding signal,[6],3.43 log2 enrichment (interaction score)
GGCUAGAACUAGUGGAUCCCCCGGCGCCCGGCGGCUCGAGCCCGGGUAAGUGUAAUUAGUCUGCAUGCCGCCGGGCGCCAUGCCUGCAGGUCGACUCUAGAAAACAUG,binding signal,[2],2.87 log2 enrichment (interaction score)
GGCUAGAACUAGUGGAUCCCCCGGCGCCCGGCGGCUCGAGCCCGGGUAAGUGUAAAUAGUCUGCAUGCCGCCGGGCGCCAUGCCUGCAGGUCGACUCUAGAAAACAUG,binding signal,[7],2.44 log2 enrichment (interaction score)
GGCUAGAACUAGUGGAUCCCCCGGCGCCCGGCGGCUCGAGCCCGGGUAAGUGUACAUAGUCUGCAUGCCGCCGGGCGCCAUGCCUGCAGGUCGACUCUAGAAAACAUG,binding signal,[7],1.13 log2 enrichment (interaction score)
same,binding signal,[8],2.99 log2 enrichment (interaction score)
GGCUAGAACUAGUGGAUCCCCCGGCGCCCGGCGGCUCGAGCCCGGGUAAGUCUAAAUAGUCUGCAUGCCGCCGGGCGCCAUGCCUGCAGGUCGACUCUAGAAAACAUG,binding signal,[9],2.88 log2 enrichment (interaction score)
